IMPase Li cell – IMPase inhibition in cells with lithium potentiation. CHO-M1 cells, IP1 TR-FRET (IP-One), carbachol + lithium. Potency, µM (titrated, usually from 59.4 µM), for inactives: top-dose activity, negative = IMPase inhibition, most hits filed as inhibitors. 0.35% of 210,000 active;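 further: IP1 builds up when IMPase is blocked and the TR-FRET signal falls; potency means the concentration at half of the fitted maximal effect; plate controls were basal vehicle for no effect and high inhibitor control for full effect; nearly all actives have a fitted effect of over 50% in size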
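Test compounds were applied to CHO-M1 cells previously cultured for 16–30 h at 2000 per well. A small lithium amount accompanied them; after 30 min at 37C, IP1 was quantified by TR-FRET.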
ALDH1A1 block – inhibitors of human aldehyde dehydrogenase 1A1 | Purified ALDH1A1, NADH fluorescence, propionaldehyde substrate | Potency, µM (series often up to 75.3 µM), for the others: at the top dose activity, negative = inhibition, actives largely listed as inhibitors | 7.3% of 220,000 active | AID 1030; active means well fitted inhibition curve with a large enough effect, not every such curve was filed as active; inconclusive means small, poorly fitted or top-dose-only effect, or another doubt; inactive means no such curve, though single readings can be large or run the other way;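 further: potency means the concentration at half of the fitted maximal effect; plate controls were no enzyme wells and a reference inhibitor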
IMPase cell inh – membrane-permeable compound that blocks inositol monophosphatase; AID 901; P97697; 120,000 tested, under 10 active; inhibition (IP1 accumulation), % at 46.1 µM; CHO-M1 cells, IP1 accumulation, HTRF TR-FRET ratio; active means well fitted curve in the direction sought with a large enough effect in the signal ratio, not every such curve was filed as active; inconclusive means small, poorly fitted or top-dose-only effect, or a change in a side signal; inactive means no such curve, though single readings can be large or run the other way; the % refers to the signal ratio;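 further: cells stimulated with carbachol in lithium chloride buffer; plate controls were DMSO basal wells for no effect and reference inhibitor wells for full effect; higher means more IMPase inhibition seen as more IP1 and lower FRET ratio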
Target sequence (P97697 whole entry, looked up): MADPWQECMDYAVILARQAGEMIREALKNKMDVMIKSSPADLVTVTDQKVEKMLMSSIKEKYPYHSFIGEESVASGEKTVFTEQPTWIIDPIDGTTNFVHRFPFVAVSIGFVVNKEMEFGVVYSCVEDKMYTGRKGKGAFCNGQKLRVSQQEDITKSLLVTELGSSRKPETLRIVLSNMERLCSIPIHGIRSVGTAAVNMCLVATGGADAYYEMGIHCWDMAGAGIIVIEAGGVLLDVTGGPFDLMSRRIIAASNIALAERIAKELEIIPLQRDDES
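Carbachol-driven Gq signalling in CHO-M1 cells (2000/well) generates IP1. Compounds that block IMPase raise IP1 and so reduce the FRET signal from Eu-anti-IP1 and d2-IP1 after a 10 min room-temperature lysis.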
PNC assembly inh – perinucleolar compartment assembly inhibition; PC3M PTB-GFP, PNC prevalence imaging, 16 h; stronger effect = lower value; activity change (PNC), negative = inhibition, % at 10 µM; 3.1% of 140,000 active;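 active means readout at or below -70, meaning at least 70% loss of cells showing the perinucleolar compartment, a nuclear body marking cancer cells; inconclusive means readout between -30 and a set limit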;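 further: plate controls were DMSO wells for no effect and camptothecin positive control wells for full effect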
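Compounds are pinned in duplicate onto adhered PC3M cells stably expressing GFP-tagged PTB and incubated 16 h at 37 C. Cells are then fixed, nuclei stained with Hoechst, and PNC-positive cells counted.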
HPGD block – HPGD (human) dehydrogenase inhibition; P15428; Potency, µM, for inactives: top-dose activity change, negative = inhibition, hits mostly inhibitors; purified HPGD, NADH fluorescence kinetic, PGE2 substrate; 4.3% of 150,000 active; AID 894; active means well fitted inhibition curve with a large enough effect, not every such curve was filed as active; inconclusive means small, poorly fitted or top-dose-only effect, or another doubt; inactive means no such curve, though single readings can be large or run the other way; further: potency means the concentration at half of the fitted maximal effect
Target sequence (P15428 whole entry, looked up): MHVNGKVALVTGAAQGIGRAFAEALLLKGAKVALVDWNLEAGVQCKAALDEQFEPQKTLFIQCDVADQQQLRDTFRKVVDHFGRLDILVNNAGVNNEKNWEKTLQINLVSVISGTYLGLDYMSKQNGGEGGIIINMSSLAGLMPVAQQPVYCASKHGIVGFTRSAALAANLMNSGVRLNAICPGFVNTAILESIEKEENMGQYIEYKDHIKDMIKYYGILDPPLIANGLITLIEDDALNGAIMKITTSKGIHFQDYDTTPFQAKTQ
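20 nM HPGD preincubated 15 min at room temperature with compound in 50 mM Tris-HCl pH 8, 0.01% Tween 20. Started with 1 mM NAD+ and 30 uM prostaglandin E2; NADH fluorescence (360/450 nm) read 5 times over 30-s intervals, last minus first.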
NPSR antagonist – antagonists of human neuropeptide S receptor cAMP signaling; Potency, µM (top dose mostly 38.3 µM), for the others: at the top dose activity change, negative = inhibition, most hits filed as inhibitors; CHO-NPSR cells, cAMP TR-FRET, antagonist mode; Q6W5P4; 1% of 220,000 active; further: potency means the concentration at half of the fitted maximal effect; nearly all actives have a fitted effect of over 50% in size
* marks the source's active call; other numbers are inactive results; ? = inconclusive; nt = no result shown; [ ] = remark or other dose. In the library only some 11% were active in any assay of this set; here they are far more common. Unless noted, the call rests on the fitted dose curve; in most records, active means well fitted curve in the direction sought with a large enough effect; inconclusive means small, poorly fitted or top-dose-only effect, or another doubt; inactive means no such curve, though single readings can be large; an effect the other way counts as inactive or inconclusive. Unless noted, on the % scale 0 is the no-effect control and ±100 the full control effect.

SMILES	IMPase Li cell	ALDH1A1 block	IMPase cell inh	PNC assembly inh	HPGD block	NPSR antagonist
O=C(c1ccco1)N1CCN(C(=O)c2cnn3c2NC(c2cccs2)CC3C(F)(F)F)CC1 (configuration not stated)	15%[38.3 µM]	-1%	-3	3	-3%	-16%[46.1 µM]
COc1ccc(/C=N/NC(=O)c2cccnc2)cc1CSc1ccccn1	nt	nt	nt	nt	nt	-2%
Cc1snc(SCC(=O)c2ccc(Cl)cc2)c1C#N	-14%[38.3 µM]	20µM*	4	-11	?	-19%[46.1 µM]
COc1ccc(C2/C(=C(/O)c3ccc(Cl)cc3)C(=O)C(=O)N2CCN2CCOCC2)c(OC)c1 (configuration not stated)	-19%[38.3 µM]	-9%	1	111	-7%	-9%[46.1 µM]
Cc1ccccc1NC(=O)CSc1nc(N)c(C#N)c(-c2cccs2)c1C#N	5µM*	?	?	?	?	?
Cc1ccc(C)c(NS(=O)(=O)c2cc(C(N)=O)ccc2C)c1	7%[38.3 µM]	-2%	-2	-81*	-11%	-11%[46.1 µM]
O=C(c1cccs1)[C@@H]1[C@@H]2C(=O)N(Cc3ccc4c(c3)OCO4)C(=O)[C@@H]2C2c3ccccc3C=CN21 (some centres not stated)	10%[38.3 µM]	14µM*	0	8	?	-18%[46.1 µM]
O=c1cc(-c2ccccc2Cl)oc2cc(O)cc(O)c12	1%	?	nt	-15	18µM*	-14%
O=C(O)CNC(=S)N(Cc1ccccc1F)C1CCCCC1	-10%	?	nt	nt	nt	-9%
COc1cccc(C(=O)CN(C(=O)c2ccc(Cl)cc2Cl)N2C(=O)c3ccccc3C2=O)c1	5%	16µM*	nt	45	-15%	9%
CCC(=O)Nc1ccc(Br)c(Cl)c1	4%	11%	-2	?	-19%	14%[46.1 µM]
Nc1ccc(C(=O)OCc2nc3ccccc3s2)cc1	6%	10%	nt	nt	nt	-4%
N#Cc1c(-c2ccccc2)nc(SCC(=O)N(c2ccccc2)c2ccccc2)[nH]c1=O	-18%	13µM*	-24	-27	28µM*	-14%
O=C(Nc1ccccc1)C1=C(O)CC(c2ccc(Cl)cc2)N2CCN=C12 (configuration not stated)	6%	14µM*	nt	?	-3%	-41%
N#Cc1c(NC(=S)NC(=O)c2ccccc2)sc2c1CCN(CCc1ccccc1)C2	3%	18µM*	nt	?	-18%	-18%
CC(C)CCN=CC1=C(O)CC(c2ccccc2)CC1=O (configuration not stated)	17%	-8%	nt	nt	nt	-4%
CCC(C)NC(=O)Cn1cnc([N+](=O)[O-])c1 (configuration not stated)	5%	8%	nt	nt	nt	-7%
COC(=O)CCC(=O)Nc1cc(S(=O)(=O)Nc2ccc(Cl)cc2)ccc1N1CCOCC1	-4%	20µM*	3	?	?	20%
Nc1cc(N)nc(SCC(=O)N2CCCCC2)n1	-1%[38.3 µM]	-4%	-10	35	28µM*	1%[46.1 µM]
COC(=O)c1ccc(SC2CCCCC2)c([N+](=O)[O-])c1	5%[38.3 µM]	-17%	5	78	?	-28%[46.1 µM]
Cc1ccc(-n2c(-c3ccccc3)c[n+]3c2CCC3)cc1	19%	-1%	nt	nt	nt	12%
CC(C)(C)n1nnnc1CN1CCC(NC(=O)NC2CCCCC2)CC1	25%[38.3 µM]	-11%	2	-21	-5%	8%[46.1 µM]
CCN1CCN(CC(O)COCC2COc3ccccc3O2)CC1 (configuration not stated)	-5%	28µM*	nt	nt	nt	15%
COc1ccc(Cl)cc1C(=O)CSc1nnnn1C	1%	-1%	nt	nt	nt	-13%
CCN(CC)S(=O)(=O)c1ccc(Cl)c(C(=O)N2CCc3ccccc32)c1	27%[38.3 µM]	?	11	?	-11%	-9%[46.1 µM]
Cc1ccc(/C=C2\CC(C)CC3=C2NC(=S)NC3c2ccc(C)cc2)cc1 (configuration not stated)	nt	nt	nt	nt	nt	-10%
C/C(N=NC(=[SH+])SCc1ccccc1)=C1\C=CC=CN1.[Cl][Cu]	2%	2.5µM*	nt	nt	3.5µM*	nt
NC(=S)NNc1cccc2cccnc12	22%	3.5µM*	nt	nt	nt	?
CCOc1ccc(NC(=S)NC(=O)/C=C/c2ccc(OC)c(OC)c2)c([N+](=O)[O-])c1	-25%[38.3 µM]	-3%	5	6	22µM*	-9%[46.1 µM]
Cc1nc(N(C)C)c2sc(=S)n(Cc3ccccc3)c2n1	-11%	6.3µM*	nt	nt	nt	-50%
